This is an account of results in PMC8384837, “Expanding the binding specificity for RNA recognition by a PUF domain”.

Common to all, as to assay: yeast three-hybrid, YBZ-1, SC-Leu-His + 0.5 mM 3-AT, 4 days
Common to all, as to details: tags: N-Gal4 AD-HA kept; label: inside an RPR1-promoter hybrid RNA with tandem MS2 sites; ssRNA

In test [1] the target is T1, PUM1 PUF domain R6-IFM (Homo sapiens, UniProt Q14671 828-1176, N1043I;Y1044F;Q1047M).
T1 sequence: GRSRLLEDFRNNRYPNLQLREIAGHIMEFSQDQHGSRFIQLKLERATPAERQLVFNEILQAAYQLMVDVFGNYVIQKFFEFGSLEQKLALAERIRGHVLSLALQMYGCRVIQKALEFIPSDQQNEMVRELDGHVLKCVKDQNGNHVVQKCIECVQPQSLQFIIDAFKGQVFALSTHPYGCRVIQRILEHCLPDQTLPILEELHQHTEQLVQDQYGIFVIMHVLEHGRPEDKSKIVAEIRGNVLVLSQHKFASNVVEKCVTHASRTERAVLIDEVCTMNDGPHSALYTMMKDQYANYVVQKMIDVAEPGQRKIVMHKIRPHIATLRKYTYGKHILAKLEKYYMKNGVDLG
In short, it runs like this:
(§1)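 Sequencing with Illumina followed PCR amplification of the repeat regions from transformants grown four days on SC-Leu (input) or SC-Leu-His + 0.5 mM 3-AT (selection). The transformants were strain YBZ-1 with a LexA–MS2 coat fusion and a HIS3 reporter, carrying Pumilio-1 PUF domain libraries and matching RNA elements. The interaction score is the log change in variant frequency from input to selection, computed in log2 with a pseudocount of 1 for absent variants.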

For test [2], the target named is T2, PUM1 PUF domain R6-MWS (Homo sapiens, UniProt Q14671 828-1176, N1043M;Y1044W;Q1047S).
T2 sequence: T1 sequence with I216M, F217W, M220S
In short, it runs like this: as §1

Test [3] concerns the target T3, PUM1 PUF domain R6-CFI (Homo sapiens, UniProt Q14671 828-1176, N1043C;Y1044F;Q1047I).
T3 sequence: T1 sequence with I216C, M220I
In short, it runs like this: as §1

Test [4] addresses PUM1 PUF domain R1-TGE (Homo sapiens, UniProt Q14671 828-1176, S863T;R864G;Q867E). The essentials:
as §1

In test [5] the target is PUM1 PUF domain R1-HWR (Homo sapiens, UniProt Q14671 828-1176, S863H;R864W;Q867R). The essentials: as §1
Test [6] deals with PUM1 PUF domain R1-YTR (Homo sapiens, UniProt Q14671 828-1176, S863Y;R864T;Q867R). In short, it runs like this:
as §1

Test [7] has as its target PUM1 PUF domain R5-KGE (Homo sapiens, UniProt Q14671 828-1176, C1007K;R1008G;Q1011E). In short, it runs like this:
as §1

Test [8] deals with PUM1 PUF domain R5-RYA (Homo sapiens, UniProt Q14671 828-1176, C1007R;R1008Y;Q1011A). In short, it runs like this:
as §1

Test [9] concerns the target PUM1 PUF domain R3-RAF (Homo sapiens, UniProt Q14671 828-1176, C935R;R936A;Q939F). The essentials: as §1
For test [10], the target named is PUM1 PUF domain R3-RSP (Homo sapiens, UniProt Q14671 828-1176, C935R;R936S;Q939P). The essentials:
as §1

Test [11] concerns the target PUM1 PUF domain R7-RRQ (Homo sapiens, UniProt Q14671 828-1176, S1079R;N1080R;E1083Q). The essentials: as §1
Test [12] concerns the target PUM1 PUF domain R8-QWC (Homo sapiens, UniProt Q14671 828-1176, N1122Q;Y1123W;Q1126C). The essentials: as §1
Test [13] addresses PUM1 PUF domain R2-LWA (Homo sapiens, UniProt Q14671 828-1176, N899L;Y900W;Q903A). The essentials: as §1
The target in test [14] is PUM1 PUF domain R8-MFR (Homo sapiens, UniProt Q14671 828-1176, N1122M;Y1123F;Q1126R). In short, it runs like this: as §1
The target in test [15] is PUM1 PUF domain R4-THL (Homo sapiens, UniProt Q14671 828-1176, N971T;Q975L). In short, it runs like this:
as §1

Test [16] addresses PUM1 PUF domain R3-PWN (Homo sapiens, UniProt Q14671 828-1176, C935P;R936W;Q939N). The essentials:
as §1

Test [17] concerns the target PUM1 PUF domain R4-RWP (Homo sapiens, UniProt Q14671 828-1176, N971R;H972W;Q975P). In short, it runs like this: as §1
Test [18] concerns the target T4, PUM1 PUF domain R6-QRR (Homo sapiens, UniProt Q14671 828-1176, N1043Q;Y1044R;Q1047R).
T4 sequence: T1 sequence with I216Q, F217R, M220R
In short, it runs like this: as §1

The target in test [19] is PUM1 PUF domain R8-RYS (Homo sapiens, UniProt Q14671 828-1176, N1122R;Q1126S). In short, it runs like this:
as §1

In test [20] the target is PUM1 PUF domain R4-SRI (Homo sapiens, UniProt Q14671 828-1176, N971S;H972R;Q975I). The essentials:
as §1

Positions count from the first letter of the chain named.

For “GGCUAGAACUAGUGGAUCCCCCGGCGCCCGGCGGCUCGAGCCCGGGUAAGUGAAAAUAGUCUGCAUGCCGCCGGGCGCCAUGCCUGCAGGUCGACUCUAGAAAACAUG”, the results for the binding signal in [1], in [2] and in [3] were 6.96 log2 enrichment (interaction score), 2.78 log2 enrichment (interaction score) and 5.68 log2 enrichment (interaction score), respectively.

With “GGCUAGAACUAGUGGAUCCCCCGGCGCCCGGCGGCUCGAGCCCGGGUAAGUGUAAAUGGUCUGCAUGCCGCCGGGCGCCAUGCCUGCAGGUCGACUCUAGAAAACAUG”, the binding signal in [4] was 2.92 log2 enrichment (interaction score).

Regarding “GGCUAGAACUAGUGGAUCCCCCGGCGCCCGGCGGCUCGAGCCCGGGUAAGUGUAAAUUGUCUGCAUGCCGCCGGGCGCCAUGCCUGCAGGUCGACUCUAGAAAACAUG”, the binding signal in [5] is 3.32 log2 enrichment (interaction score); in [4] it was 3.46 log2 enrichment (interaction score); in test [6] it was 6.22 log2 enrichment (interaction score).

On to “GGCUAGAACUAGUGGAUCCCCCGGCGCCCGGCGGCUCGAGCCCGGGUAAGUGUCAAUAGUCUGCAUGCCGCCGGGCGCCAUGCCUGCAGGUCGACUCUAGAAAACAUG”, for which the results for the binding signal in test [7] and in test [8] were 5.15 log2 enrichment (interaction score) and 4.95 log2 enrichment (interaction score), respectively.

Turning to “GGCUAGAACUAGUGGAUCCCCCGGCGCCCGGCGGCUCGAGCCCGGGUAAGUGUAAAUCGUCUGCAUGCCGCCGGGCGCCAUGCCUGCAGGUCGACUCUAGAAAACAUG”, the binding signal in test [5] was 5.91 log2 enrichment (interaction score); in [6], 6.08 log2 enrichment (interaction score).

“GGCUAGAACUAGUGGAUCCCCCGGCGCCCGGCGGCUCGAGCCCGGGUAAGUGUAAUUAGUCUGCAUGCCGCCGGGCGCCAUGCCUGCAGGUCGACUCUAGAAAACAUG”: the binding signal in test [9] was 3.3 log2 enrichment (interaction score); in test [10] it was 4.96 log2 enrichment (interaction score).

In the case of “GGCUAGAACUAGUGGAUCCCCCGGCGCCCGGCGGCUCGAGCCCGGGUAAGUUUAAAUAGUCUGCAUGCCGCCGGGCGCCAUGCCUGCAGGUCGACUCUAGAAAACAUG”, the binding signal in test [11] is 5.4 log2 enrichment (interaction score).

In the case of “GGCUAGAACUAGUGGAUCCCCCGGCGCCCGGCGGCUCGAGCCCGGGUAAGUGUAAAUAGUCUGCAUGCCGCCGGGCGCCAUGCCUGCAGGUCGACUCUAGAAAACAUG”, the binding signal in test [12] was 3 log2 enrichment (interaction score); in [13], 1.62 log2 enrichment (interaction score); in test [14] it was 3.78 log2 enrichment (interaction score); in [7] it was 2.24 log2 enrichment (interaction score); in [15], 4.66 log2 enrichment (interaction score); in [8], 1.12 log2 enrichment (interaction score). Moreover, the binding signal is 2.55 log2 enrichment (interaction score) in [16]; 5.93 log2 enrichment (interaction score) in [17]; 5.31 log2 enrichment (interaction score) in test [2]; 6.35 log2 enrichment (interaction score) in [18]; 4.4 log2 enrichment (interaction score) in [19]; 3.08 log2 enrichment (interaction score) in [20].

For the sequence “GGCUAGAACUAGUGGAUCCCCCGGCGCCCGGCGGCUCGAGCCCGGGUAAGUGUAAAGAGUCUGCAUGCCGCCGGGCGCCAUGCCUGCAGGUCGACUCUAGAAAACAUG”, in test [13], the binding signal was 2.94 log2 enrichment (interaction score).

Turning to “GGCUAGAACUAGUGGAUCCCCCGGCGCCCGGCGGCUCGAGCCCGGGUAAGUGUAUAUAGUCUGCAUGCCGCCGGGCGCCAUGCCUGCAGGUCGACUCUAGAAAACAUG”, the binding signal in test [20] was 1.38 log2 enrichment (interaction score).

For “GGCUAGAACUAGUGGAUCCCCCGGCGCCCGGCGGCUCGAGCCCGGGUAAGUGUAAAAAGUCUGCAUGCCGCCGGGCGCCAUGCCUGCAGGUCGACUCUAGAAAACAUG”, the binding signal in test [13] is 6.09 log2 enrichment (interaction score).

“GGCUAGAACUAGUGGAUCCCCCGGCGCCCGGCGGCUCGAGCCCGGGUAAGUGUAAGUAGUCUGCAUGCCGCCGGGCGCCAUGCCUGCAGGUCGACUCUAGAAAACAUG”: the binding signal in [10] was 1.39 log2 enrichment (interaction score).

Regarding “GGCUAGAACUAGUGGAUCCCCCGGCGCCCGGCGGCUCGAGCCCGGGUAAGUGCAAAUAGUCUGCAUGCCGCCGGGCGCCAUGCCUGCAGGUCGACUCUAGAAAACAUG”, the binding signal in test [18] was 5.8 log2 enrichment (interaction score).

Take “GGCUAGAACUAGUGGAUCCCCCGGCGCCCGGCGGCUCGAGCCCGGGUAAGCGUAAAUAGUCUGCAUGCCGCCGGGCGCCAUGCCUGCAGGUCGACUCUAGAAAACAUG”: the results for the binding signal in test [12], in [14] and in test [19] were 2.08 log2 enrichment (interaction score), 5.35 log2 enrichment (interaction score) and 6.43 log2 enrichment (interaction score), respectively.

With “GGCUAGAACUAGUGGAUCCCCCGGCGCCCGGCGGCUCGAGCCCGGGUAAGUGUUAAUAGUCUGCAUGCCGCCGGGCGCCAUGCCUGCAGGUCGACUCUAGAAAACAUG”, the binding signal in [8] was 4.8 log2 enrichment (interaction score).
